# Most compounds without a hit are left out; they make up all but 6.7% or so of the library.
# KB-3-1 tox: qHTS assay for MDR1-selective chemotherapeutics: Primary screen using the parental adenocarcinoma cell KB-3-1 | KB-3-1 viability, CellTiter-Glo ATP luminescence, 72 h | Potency, µM (titrated, usually from 46.1 µM), usual class: cytotoxic | 400,000 tested, 1.4% active; note: % is set by controls: 0 for no effect and ±100 for the full control effect; nearly all actives have a fitted effect of over 60% in size
#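 Cytotoxicity measured as CellTiter-Glo luminescence after 72 h at 37 C. Compound titrations were pinned onto drug-naive KB-3-1 parental adenocarcinoma cells grown in DMEM with 10% FBS, and normalized data fitted to concentration-response curves.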
# SW480 rerep: A quantitative high throughput screen for small molecules that induce DNA re-replication in SW480 colon adenocarcinoma cells | 340,000 tested, 1.8% active | SW480 DNA re-replication, Hoechst DNA content imaging, 48 h | Potency, µM (series often up to 46.1 µM), without a hit: top-dose re-replication activation, actives largely listed as activators; note: % of control where 0% means no effect; nearly all actives have a fitted effect of over 55% in size
#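 Image-based read-out: total Hoechst fluorescence of nuclei (405 nm excitation, 500-530 nm emission), with hits raising the fraction of high-intensity nuclei. SW480 colon cells incubated 48 hr with compounds at 37 C.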
# KB-V1 MDR tox: qHTS assay for MDR1-selective chemotherapeutics: Primary screen using the drug-selected MDR subline cells KB-V1 | KB-V1 MDR cells viability, CellTiter-Glo, 72 h | Potency, µM (doses to about 46.1 µM), usual class: cytotoxic | 400,000 tested, 3.4% active; note: % is set by controls: 0 for no effect and ±100 for the full control effect; nearly all actives have a fitted effect of over 60% in size
#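 Potencies derive from concentration-effect curves fitted to normalized luminescence (CellTiter-Glo) of KB-V1 cells treated for 72 h at 37 degrees C in phenol-red-free DMEM containing 10% FBS.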
# MCF10A rerep: A quantitative high throughput screen for small molecules that induce DNA re-replication in MCF 10a normal breast cells; MCF 10A DNA re-replication, Hoechst nuclear intensity, 48 h; Potency, µM (titrated, usually from 46.1 µM), without a hit: top-dose activity, positive = re-replication, usual class: activators; 350,000 tested, 2.9% active; note: % of control where 0% means no effect; nearly all actives have a fitted effect of over 50% in size
# PINK1 modulator: A Quantitative High throughput Screen to Identify Chemical Modulators of PINK1 Expression | AID 624263, 2012 | 410,000 tested, 0.2% active | Potency, µM (series often up to 76.6 µM), without a hit: at the highest dose activation (PINK1 increase), hits mostly activators | PINK1 immunofluorescence, high-content cytometry, 24 h; active = well fitted activation curve with a large enough effect; inconclusive = small, poorly fitted or top-dose-only effect; cell line not stated here; note: % of control where 0% means no effect; nearly all actives have a fitted effect of over 65% in size
#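 Cells are seeded, rested 12 hours, then given compound at five concentrations or DMSO for 24 hours. After fixation, blocking and antibody staining, PINK1 amount and mitochondrial localization are scored; CCCP serves as control.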
# An asterisk follows results filed as active; i = inactive; u = inconclusive; x = not tested or not shown; [ ] = remark or other dose. Unless noted, calls come from the whole dose curve; as a rule, active = well fitted curve in the direction sought with a large enough effect; inconclusive = small, poorly fitted or top-dose-only effect, or another doubt; inactive = no such curve, though single readings can be large; an effect the other way counts as inactive or inconclusive. Potency is the fitted concentration of half-maximal effect.
SMILES,KB-3-1 tox,SW480 rerep,KB-V1 MDR tox,MCF10A rerep,PINK1 modulator
COc1ccc(C(NC(=O)c2cccnc2)c2cc(Cl)c3cccnc3c2O)cc1OC (configuration not stated),u,u,6.5µM*,13µM*,3%
O=C(CSC1=N/C(=C/c2ccc(Cl)c(Cl)c2)C(=O)N1c1ccccc1F)NC1CC1,i,u,15µM*,15µM*,1%
COC(=O)c1ccc(Cl)cc1NC(=O)N1CCC(CN2CCC(C)CC2)CC1,i,x,i,x,-2%
Cn1c(CSCc2ccc(F)cc2)nnc1SCC(=O)Nc1nccs1,u,0%,23µM*,7%,-7%[38.3 µM]
COc1ccccc1CNc1nc(-c2cccc(NS(C)(=O)=O)c2)nc2ccccc12,x,x,x,x,0%
COc1ccc(-c2cn[nH]c2-c2ccc(OCc3ccccc3F)cc2O)cc1OC,u,u,18µM*,u,-1%
CCCCCC(=O)N1C[C@@H](n2cc(C3CC3)nn2)[C@H](O)C[C@@H]1c1ccc(C)cc1,i,x,i,x,0%
CCOC(=O)c1cnc(-n2nc(C)cc2C)nc1NC,i,u,u,1%,0%[38.3 µM]
COc1ccccc1CNC(=O)c1c(O)nc2c(C)cccn2c1=O,i,x,u,x,3%
COc1cc(/C=N\NC(=O)c2ccc(Cn3nc([N+](=O)[O-])c(Cl)c3C)o2)ccc1O,i,0%,i,2%,8%
CN(Cc1nc2ccccc2c(=O)[nH]1)C(=O)c1cccc(S(=O)(=O)N2CCCCCC2)c1,i,-23%,i,9%,-1%
O=C1[C@@H](Oc2ccccc2)[C@@H](c2ccncc2)N1c1ccncc1,i,-62%,i,0.18µM*,2%
COc1ccc([N+](=O)[O-])cc1Nc1c2ccccc2nc2ccccc12,u,u,i,2.9µM*,2%
CC(=O)c1cc(C#N)c(SCc2ccccc2C#N)nc1C,16µM*,u,10µM*,u,10%
Cc1cccc(C)c1Nc1c(-c2ccc(N3CCOCC3)cc2)nc2cnccn12,i,u,i,23µM*,3%
COc1ccc(CCN(C)C(=S)Nc2ccc(SC(F)F)cc2)cc1OC,i,u,u,u,1%
Cc1cc(C)cc(CC(Cc2nc3ccccc3[nH]2)c2nc3ccccc3[nH]2)c1 (configuration not stated),16µM*,-3%[9.22 µM],i,u,16µM*
Cc1ccccc1OCC(=O)Nc1ccc(C)c(S(=O)(=O)N2CCCCCC2)c1,i,-5%,12µM*,16%,0%
COC(=O)c1ccccc1NC(=O)Nc1ncccc1C,i,21µM*,i,2%,1%
COc1ccc(S(=O)(=O)Nc2cc(Cl)ccc2OC)cc1,3.7µM*,2.9µM*,5.8µM*,3.3µM*,13%
CCOC(=O)c1c(-c2ccccc2)csc1NC(=O)CSc1nncs1,i,-15%,u,23%,1%
N#CC1CC(c2ccc([N+](=O)[O-])cc2)=NN1c1ccc([N+](=O)[O-])cc1 (configuration not stated),i,u,u,6.5µM*,5%
CC1CCCCN1C(=O)c1ccc(COc2ccc([N+](=O)[O-])cc2)o1 (configuration not stated),i,-34%,18µM*,u,-1%
O=C(NCc1cccc(F)c1)c1cccc2c1C(=O)c1ccc(N3CCC(Cc4ccccc4)CC3)cc1S2(=O)=O,i,-2%,i,12µM*,2%
CCOC(=O)c1c(-c2ccccc2)csc1NC(=O)C1CCCO1 (configuration not stated),i,2%,i,-3%,x
SMILES,KB-3-1 tox,SW480 rerep,KB-V1 MDR tox,MCF10A rerep,PINK1 modulator
CN(C)S(=O)(=O)c1cccc(NC(=O)c2cncc(Br)c2)c1,i,-12%,15µM*,u,2%
CN(C)c1ccc(NC2=C(Cl)C(=O)c3ccccc3C2=O)cc1,u,2.9µM*,i,4.1µM*,-2%
CC(C)c1ccc(NC(=O)CSc2nnc(-c3ccccn3)n2C)cc1,i,-13%,5.2µM*,-2%,1%
CCOC(=O)/C=C1\CN(Cc2cc(OC)c(OC)c(OC)c2)S(=O)(=O)c2ccc(C(F)(F)F)cc21,u,u,u,1%,1%
COc1cc(=O)n2c(c1C(=O)N(C)Cc1nonc1C)CCN(C(=O)c1cc(C)cc(C)c1)CC2,x,x,x,x,0%
C/C(=N\Nc1cc(C)nc(-c2ccccc2)n1)c1cccc([N+](=O)[O-])c1,i,6%,i,0.73µM*,6%
CCC(=O)Nc1ccc(C=C(C(C)=O)C(C)=O)cc1,u,-3%,i,16µM*,7%
CNC(=O)/C(C#N)=C/c1cn(CC(=O)OC)c2ccccc12,i,-47%,i,u,-1%
CN1CCN(C(=O)C2=C[C@@H](c3coc4ccccc4c3=O)C[C@@H](OCc3ccc(CO)cc3)O2)CC1,i,-12%,i,-11%,-1%
COC(=O)C[C@@H]1C=C[C@@H](NC(=O)c2ccccc2F)[C@@H](CO)O1,i,x,i,x,x
COc1ccc(Cl)cc1NS(=O)(=O)c1ccc2[nH]c3c(c2c1)CCCC3,i,x,i,x,u
O=C(NC1CCCCC1)C(c1ccc(O)cc1)N(C(=O)c1cnccn1)c1cccc(F)c1 (configuration not stated),i,2%,i,4%,2%
CN1CCCC2(CCN(C(=O)c3cccn3C)CC2)C1,x,x,x,x,-1%

# High-throughput results: PubChem, National Center for Advancing Translational Sciences (NCATS)
